{"source": "ChEMBL document CHEMBL4513216", "about": "“Probing the Open Global Health Chemical Diversity Library for Multistage-Active Starting Points for Next-Generation Antimalarials” (ACS Infect Dis, 2020)", "note": "Screen size: about 69,000 compounds; about 8,600 (12%) showed an effect of 50% or more. The full list was thinned out, with strong results kept by preference."}
{"tested_on": "Plasmodium berghei", "assay": "Screen against P. berghei liver stage (PbLuc), transformed with Luciferase, at 10uM", "type": "functional, HepG2", "conditions": "tested at 10 uM", "units": {"INHIBITION": "%"}}
{"compound": "Cn1cc(-c2cnc3n2CCC32CCN(S(C)(=O)=O)CC2)cn1", "INHIBITION": -26.1}
{"compound": "Cc1nn(C)c(N(C)C)c1CNCc1nnc2n1CCCCC2", "INHIBITION": -7.94}
{"compound": "CC1CCC(NC(=O)CNC2(c3cccc(Br)c3)CCOCC2)CC1", "note": "(stereo unspecified)", "INHIBITION": -7.46}
{"compound": "CNCc1ccc([C@@H]2CN(C(C)=O)C[C@H]2C(=O)N(C)C)cc1", "INHIBITION": 35.55}
{"compound": "Cn1c(=O)[nH]c(=O)c2c1nc1n2CC(c2ccc(Cl)cc2)O1", "note": "(stereo unspecified)", "INHIBITION": 7.92}
{"compound": "CN1CCC(Cc2cccc(-c3cc(F)ccc3C(=O)O)n2)CC1", "INHIBITION": 23.4}
{"compound": "O=C(CC1[C@H]2CN(C(=O)Cc3ccccn3)C[C@@H]12)Nc1cccnc1", "note": "(stereo partly specified)", "INHIBITION": 39.4}
{"compound": "Cn1nnnc1SC1CCCN(c2cccc(F)c2)C1=O", "note": "(stereo unspecified)", "INHIBITION": -12.4}
{"compound": "CN(C)C(=O)C1CCN(c2cncc(-n3cccn3)n2)CC1", "INHIBITION": 41.4}
{"compound": "Cc1ccc(CN2C(=O)OCC2CO)c2ccccc12", "note": "(stereo unspecified)", "INHIBITION": 40.3}
{"compound": "COCCN1Cc2ccccc2C2(CCN(C(=O)c3ccno3)CC2)C1", "INHIBITION": -1.36}
{"compound": "Fc1ccc(OCCCN2CCOC(Cn3cncn3)C2)cc1", "note": "(stereo unspecified)", "INHIBITION": 19.4}
{"compound": "CC(=O)NCC1CCCN(Cc2nc(Cc3ccccc3F)no2)C1", "note": "(stereo unspecified)", "INHIBITION": 20.4}
{"compound": "COc1cc(CNC(C)Cn2cccn2)cc(Cl)c1OC", "note": "(stereo unspecified)", "INHIBITION": -3.7}
{"compound": "CCN(Cc1ccncc1)C(=O)CCn1c(C)cc2ccccc21", "INHIBITION": 14.9}
{"compound": "CC(C)c1nccn1C1CCCN(C(=O)c2ccnc(N(C)C)c2)C1", "note": "(stereo unspecified)", "INHIBITION": 42.9}
{"compound": "COc1ccc(C(C)C)cc1C1CC(=O)NCc2nc(N(C)C)sc21", "note": "(stereo unspecified)", "INHIBITION": 52.2}
{"compound": "O=C(NCC1CCCO1)c1cc(COc2ccccc2F)[nH]n1", "note": "(stereo unspecified)", "INHIBITION": 16.8}
{"compound": "O=C1NC2(CCN(Cc3ccc(F)cc3)CC2)CC1c1ccncc1", "note": "(stereo unspecified)", "INHIBITION": 35.4}
{"compound": "CCCn1nc(C)c2c(C(F)F)cc(=O)n(CC(=O)O)c21", "INHIBITION": -7.59}
{"compound": "NC(=O)c1ccc(C2CCCNC2)nc1", "note": "(stereo unspecified)", "INHIBITION": 26.8}
{"compound": "NC(=O)CCN1CCc2onc(-c3ccccc3F)c2C1", "INHIBITION": -62.1}
{"compound": "COc1cc(C(=O)NC(CC(=O)O)c2cccs2)cc(OC)c1C", "note": "(stereo unspecified)", "INHIBITION": 5.03}
{"compound": "COc1ccc(CNC(=O)N2CCN(C)[C@@H]3CS(=O)(=O)C[C@@H]32)cc1", "INHIBITION": 0.891}
{"compound": "COc1ccc2c(c1)NC(C1CCNCC1)NS2(=O)=O", "note": "(stereo unspecified)", "INHIBITION": 19.3}
{"compound": "CCCS(=O)(=O)N1CCC2(CCN(Cc3cccc(F)c3)C2=O)C1", "note": "(stereo unspecified)", "INHIBITION": 16.8}
{"compound": "CCN1CC2(CC1=O)CN(C(=O)NC(C)C)CCN(C(=O)NC(C)C)C2", "INHIBITION": 27.5}
{"compound": "Cc1noc(C)c1CC(=O)Nc1ccn(CC(N)=O)n1", "INHIBITION": 37.6}
{"compound": "COc1ccc(-c2cn3c(n2)CO[C@@H](CNCc2ccccn2)C3)cc1", "INHIBITION": 66.9}
{"compound": "COCC1CN(Cc2ccoc2)Cc2nn(C)cc21", "note": "(stereo unspecified)", "INHIBITION": 24.1}
{"compound": "COCc1ccccc1C(=O)N(C)Cc1ncc(C)c(OC)c1C", "INHIBITION": 50.1}
{"compound": "COCCCNc1c(-c2ccc(C)cc2)c(=O)c1=O", "INHIBITION": 35.1}
{"compound": "Cc1ccccc1NC(=O)N1CCN(C(=O)C2CC2)[C@@H]2CS(=O)(=O)C[C@@H]21", "INHIBITION": -5.22}
{"compound": "Cc1nnc(SCC(=O)N2C[C@@H]3CC[C@H]2CN(c2ncccn2)C3)[nH]1", "INHIBITION": 19.4}
{"compound": "CN(Cc1nccs1)c1nc(-c2ccccn2)nc2c1CCNCC2", "INHIBITION": 13.7}
{"compound": "CC(C)c1nnc2n1CCN(Cc1ncc(-c3ccccc3)o1)C2", "INHIBITION": 38.85}
{"compound": "O=C(NCc1ccoc1)c1ccc(C2CCCN2CC2CCOCC2)s1", "note": "(stereo unspecified)", "INHIBITION": 22.7}
{"compound": "O=C(c1ncoc1C1CC1)N1CCCN(CCCc2ccccc2)CC1", "INHIBITION": 83.9}
{"compound": "O=C(c1ccnnc1)N1C[C@H]2CCC[C@@]2(COCC2CCOCC2)C1", "INHIBITION": 43.8}
{"compound": "Cc1cccc(CN2CCc3onc(CO)c3C2)n1", "INHIBITION": 28.5}
{"compound": "CC(C)COCCC(=O)Nc1ccc2oc(=O)n(CCN(C)C)c2c1", "INHIBITION": -3.08}
{"compound": "CS(=O)(=O)Cc1ccc(Cl)cc1NCc1ccccc1F", "INHIBITION": 38}
{"compound": "COCC(=O)N1Cc2nccn2CC(Cn2ncccc2=O)C1", "note": "(stereo unspecified)", "INHIBITION": 19.4}
{"compound": "Cc1noc(C)c1CN1CCc2nn(C(C)C)c(=O)cc2C1", "INHIBITION": 54.4}
{"compound": "Cc1cccnc1CNCC1(O)CCCN(CC2CCC2)C1=O", "note": "(stereo unspecified)", "INHIBITION": 9.96}
{"compound": "Cc1cc(-c2cnc(NCc3ccncc3)nc2C(C)C)on1", "INHIBITION": 94.1}
{"compound": "CCOC1CC2(CCN(c3cnccn3)CC2)c2ccccc21", "note": "(stereo unspecified)", "INHIBITION": 37.9}
{"compound": "Cc1ccc(-c2nc(CC(=O)NCC3CCOC3)cs2)o1", "note": "(stereo unspecified)", "INHIBITION": 71.2}
{"compound": "CSc1ccccc1NC(=O)N1C[C@@H](N(C)C)[C@H](c2ccc(C)cc2)C1", "INHIBITION": -5.38}
{"compound": "COC1CCC[C@@H]2CN(Cc3csc(C)n3)C[C@H]12", "note": "(stereo partly specified)", "INHIBITION": 40.3}
{"compound": "Cc1ccc2c(c1)C(NC(=O)N(C)C)CC21CCN(CC2CC2)CC1", "note": "(stereo unspecified)", "INHIBITION": 22.4}
{"compound": "CCS(=O)(=O)N1C[C@@H]2CN(Cc3cnn(C)c3)CCO[C@@H]2C1", "INHIBITION": -13}
{"compound": "CNC(=O)c1cc2c(nc1NCC(C)C)CCN(CC1CC1)CC2", "INHIBITION": 86.7}
{"compound": "COc1ccc(C(C)NCCc2ccc(NC(C)=O)cc2)c(OC)c1", "note": "(stereo unspecified)", "INHIBITION": 1.56}
{"compound": "O=C(c1ncccn1)N1CC[C@H]2OCC[C@@]2(COc2ccccn2)C1", "INHIBITION": -1.15}
{"compound": "O=C(CN1CCOC(Cn2cccn2)C1)Nc1ccncc1", "note": "(stereo unspecified)", "INHIBITION": -18.2}
{"compound": "CCN1CCN(S(=O)(=O)N2CCc3ccccc3C2)[C@H]2CS(=O)(=O)C[C@H]21", "INHIBITION": -40.4}
{"compound": "Cn1cc(-c2nnc3sc(C4CCC4)nn23)cn1", "INHIBITION": 25.2}
{"compound": "O=C1CSC(c2ccncc2)c2c(n(C3CCOCC3)[nH]c2=O)N1", "note": "(stereo unspecified)", "INHIBITION": 52.1}
{"compound": "CNc1nc(C2CCCCN2C(=O)COC)nc2c1CN(C)CC2", "note": "(stereo unspecified)", "INHIBITION": 38.2}
{"compound": "CCc1nccn1CCC(=O)N1CCN(c2ccccc2C)CC1C", "note": "(stereo unspecified)", "INHIBITION": 66.7}
{"compound": "CCCN(Cc1ccccc1O)C(=O)Nc1cnn(CCOC)c1", "INHIBITION": 59.7}
{"compound": "Oc1ccc([C@H]2Oc3cc(O)cc(O)c3C[C@@H]2O)cc1", "INHIBITION": 7.5}
{"compound": "Cc1ccccc1C1CCCN1C(=O)CN1CC2(CCNCC2)OC1=O", "note": "(stereo unspecified)", "INHIBITION": 50.1}
{"compound": "CC(C)n1[nH]c(=O)c2c1NC(=O)CC2c1ccc(S(C)(=O)=O)cc1", "note": "(stereo unspecified)", "INHIBITION": -2.43}
{"compound": "CN(C)c1ncc(-c2ccc(F)cc2)c(C2CNCCO2)n1", "note": "(stereo unspecified)", "INHIBITION": 15.1}
{"compound": "COc1ccc(OC)c(C2CCN(Cc3nc(C)n4ccccc34)C2)c1", "note": "(stereo unspecified)", "INHIBITION": 45.8}
{"compound": "CN(C)Cc1ccnc(NS(=O)(=O)Cc2cccc(F)c2)c1", "INHIBITION": 27}
{"compound": "NCC1CCN(C2CCN(c3ccc(-c4ccco4)cc3)CC2)C1", "note": "(stereo unspecified)", "INHIBITION": 92.8}
{"compound": "CCc1nc(CN(C)c2nccc(N3CCCC(O)C3)n2)no1", "note": "(stereo unspecified)", "INHIBITION": 20.3}
{"compound": "CCCn1nnc(NCc2ccccc2OCc2ccc(Cl)cc2)n1", "INHIBITION": -36.8}
